Source: PubChem BioAssay
Only some compounds are listed: those with a hit (about 1.3% of all), similar ones and a draw of the others.
ALOX12 inh: blocks human arachidonate 12S-lipoxygenase | P18054 | purified 12hLO, xylenol orange hydroperoxide absorbance | Potency, µM (titrated, usually from 108 µM), for inactives: top-dose activity change, negative = inhibition, usual class: inhibitors | hit rate 1.1% among 580,000 | AID 1671190; also: % is scaled to controls: 0 for no effect and ±100 for the full control effect
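Hydroperoxide product was detected by ferrous iron/xylenol orange as the 573 to 405 nm absorbance ratio. Arachidonic acid at 40 uM (final) was turned over for 30 min at room temperature by 150 nM human 12hLO, pH 7.0 Hepes buffer, after 15 min compound preincubation.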
EPAC2 ag: agonists of human EPAC2 (RAPGEF4). hit rate 0.079% among 360,000. Potency, µM (series often up to 154 µM), for inactives: at the top dose activation, actives largely listed as activators. EPAC2 activation, biochemical qHTS; response scale: 100% = 6.5 mM cAMP response; also: nearly all actives have a fitted effect of over 50% in size
Target sequence (Q8WZA2 whole entry, looked up): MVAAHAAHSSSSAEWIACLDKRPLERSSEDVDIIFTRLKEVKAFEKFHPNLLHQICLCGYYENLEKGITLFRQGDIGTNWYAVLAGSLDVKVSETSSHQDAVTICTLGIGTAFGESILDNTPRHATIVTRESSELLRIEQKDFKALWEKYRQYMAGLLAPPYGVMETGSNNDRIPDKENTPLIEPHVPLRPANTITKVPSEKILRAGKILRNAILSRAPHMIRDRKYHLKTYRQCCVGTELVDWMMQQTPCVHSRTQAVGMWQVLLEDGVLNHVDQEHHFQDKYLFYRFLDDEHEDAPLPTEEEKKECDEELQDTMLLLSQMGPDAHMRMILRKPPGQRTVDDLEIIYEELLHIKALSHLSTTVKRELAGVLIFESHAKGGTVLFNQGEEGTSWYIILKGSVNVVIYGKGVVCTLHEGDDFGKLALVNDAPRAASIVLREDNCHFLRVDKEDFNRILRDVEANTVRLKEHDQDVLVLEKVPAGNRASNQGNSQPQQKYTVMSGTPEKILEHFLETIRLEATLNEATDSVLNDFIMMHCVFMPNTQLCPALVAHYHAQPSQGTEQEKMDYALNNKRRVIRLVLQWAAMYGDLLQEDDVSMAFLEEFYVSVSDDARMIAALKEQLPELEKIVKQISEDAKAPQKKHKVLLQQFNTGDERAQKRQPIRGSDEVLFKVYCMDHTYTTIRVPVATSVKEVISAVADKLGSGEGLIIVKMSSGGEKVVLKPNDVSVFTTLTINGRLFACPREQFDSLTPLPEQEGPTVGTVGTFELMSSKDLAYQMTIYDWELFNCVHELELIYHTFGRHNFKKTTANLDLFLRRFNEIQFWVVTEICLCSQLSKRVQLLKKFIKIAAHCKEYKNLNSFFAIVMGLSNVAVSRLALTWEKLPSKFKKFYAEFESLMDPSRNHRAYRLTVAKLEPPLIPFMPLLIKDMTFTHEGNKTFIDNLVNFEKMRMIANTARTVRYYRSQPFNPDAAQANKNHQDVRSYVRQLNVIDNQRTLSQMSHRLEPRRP
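Setup: EPAC2 100 nM, labeled Rap1B complex 250 nM, free GDP 50 uM. Compound titrations pinned in, brief spin, 5 min room temperature incubation. Kinetic fluorescence read over 30 min, normalized to 6.5 mM cAMP.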
EPAC2 antagonist: antagonists of human EPAC2; Q8WZA2; EPAC2 GEF exchange of Rap1B-BODIPY-GDP, fluorescence; Potency, µM (series often up to 114 µM), for inactives: at the highest dose activity, negative = inhibition, most hits filed as inhibitors; hit rate 0.18% among 360,000; AID 720708; also: % is scaled to controls: 0 for no effect and ±100 for the full control effect; nearly all actives have a fitted effect of over 45% in size
USP1-UAF1 inh: blocks the human USP1/UAF1 deubiquitinase complex; recombinant USP1/UAF1, Ub-Rhodamine cleavage fluorescence; Potency, µM (top dose mostly 57.1 µM), for the others: at the top dose activity change, negative = inhibition, hits mostly inhibitors; hit rate 0.23% among 390,000; also: % is scaled to controls: 0 for no effect and ±100 for the full control effect; nearly all actives have a fitted effect of over 60% in size
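USP1/UAF1 complex (1 nM) preincubated 15 min at room temperature with compound, then Ub-Rho substrate (150 nM final) added. Kinetic fluorescence at 480/540 nm over 6 reads at 60 s intervals; 50 mM HEPES pH 7.8, 0.5 mM EDTA, 0.1 mg/ml BSA, 1 mM TCEP, 0.01% Tween-20.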
EPAC1 agonist: activates human EPAC1 exchange factor; O95398; EPAC1 agonist qHTS, biochemical assay; response scale: 100% = response to 6.5 mM cAMP; Potency, µM (top dose mostly 154 µM), for the others: at the top dose activation, most hits filed as activators; hit rate 0.073% among 360,000; AID 720707; also: nearly all actives have a fitted effect of over 60% in size
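Nucleotide exchange by EPAC1 (100 nM) on Rap1B–BODIPY-GDP (250 nM) in the presence of 50 uM GDP is tracked fluorescently at 480/540 nm over 30 min. Signals are normalized to a 6.5 mM cAMP control.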
EPAC1 antagonist: EPAC1 (human) antagonism. hit rate 0.14% among 360,000. EPAC1 GEF assay, Rap1b-BODIPY-GDP exchange fluorescence. Potency, µM (doses to about 115 µM), inactives show at the top dose activity change, negative = inhibition, hits mostly inhibitors. AID 720709. O95398;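 also: plate controls were vehicle for no effect and positive control for full effect; nearly all actives have a fitted effect of over 50% in size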
Starred values were filed as active, the others as inactive; ! = not confirmed by another sample; [ ] = dose if it differs, or a comment. Calls follow the shape of the dose curve; as a rule, active = well fitted curve in the direction sought with a large enough effect; inconclusive = small, poorly fitted or top-dose-only effect, or another doubt; inactive = no such curve, though single readings can be large; an effect the other way counts as inactive or inconclusive. Potency is read from the fitted curve at half-maximal effect.

CC1=C(C(=O)OC(C)C)C(c2ccccc2Cl)N2C(CC(=O)NCC3CC3)=CSC2=N1 (centres undefined) was read as ALOX12 inh 49%.
For COc1ccc(-c2n[nH]c(=S)n2-c2ccc(C)cc2)cc1 the results were ALOX12 inh 18µM*, EPAC2 ag 9%, EPAC2 antagonist 5%, USP1-UAF1 inh -14%, EPAC1 agonist -4% and EPAC1 antagonist 2%.
For Cc1ccc(F)c(S(=O)(=O)NC(=O)C2(C)CCN2C(=O)C2(c3ccc(Cl)cc3)CCC2)c1 (centres undefined) the results were ALOX12 inh 34%, EPAC2 ag -1%, EPAC2 antagonist 45µM*, EPAC1 agonist -3% and EPAC1 antagonist -8%.
Screening CC(=O)[C@]1(O)Cc2c(O)c3c(c(O)c2[C@@H](O[C@H]2C[C@H](N)[C@H](O)[C@H](C)O2)C1)C(=O)c1ccccc1C3=O returned EPAC2 ag 112µM*, EPAC2 antagonist 105%, USP1-UAF1 inh 28µM*, EPAC1 agonist 100µM* and EPAC1 antagonist 127%.
`CC(=O)Nc1ccc(NC(=O)Cn2nc3nc(Nc4ccccc4)ccn3c2=O)cc1` gave ALOX12 inh 28%.
N#C/C(=C\c1ccc([N+](=O)[O-])o1)C(=O)Nc1ccc(F)cc1 was read as ALOX12 inh 45µM*, EPAC2 ag -1%, EPAC2 antagonist 3%, USP1-UAF1 inh -23%, EPAC1 agonist 11% and EPAC1 antagonist inconclusive.
For CC(CCc1ccccc1)NC(=O)CN1C(=O)NC(c2ccc(Cl)cc2)C2=C1COC2=O (centres undefined) the results were ALOX12 inh 1%.
`Cn1c(-c2sc3ccccc3c2Cl)n[nH]c1=S` gave ALOX12 inh 14µM*, EPAC2 ag 4%, EPAC2 antagonist 6%, USP1-UAF1 inh -11%, EPAC1 agonist 5% and EPAC1 antagonist 15%.
Screening CCN(CC)C(=O)CC(c1ccccc1)c1ccco1 (centres undefined) returned ALOX12 inh -11%, EPAC2 ag -1%, EPAC2 antagonist 5%, USP1-UAF1 inh -13%, EPAC1 agonist 1% and EPAC1 antagonist 2%.
For CCOC(=O)c1sc(NC(=O)c2cccc(S(=O)(=O)N(CC)CC)c2)cc1C the results were ALOX12 inh -4%, EPAC2 ag -14%, EPAC2 antagonist 6%, USP1-UAF1 inh -17%, EPAC1 agonist -6% and EPAC1 antagonist -1%.
`COc1ccc(NC(=O)c2ccccc2NS(=O)(=O)c2ccc(C)cc2)c([N+](=O)[O-])c1` gave ALOX12 inh -1%, EPAC2 ag 7%, EPAC2 antagonist -12%, USP1-UAF1 inh -14%, EPAC1 agonist -6% and EPAC1 antagonist 10%.
Screening C/C(=N\NC(=S)Nc1cc(S(=O)(=O)N2CCOCC2)ccc1Cl)c1ccc(N2CCOCC2)cc1 returned ALOX12 inh -21%, EPAC2 ag 6%, EPAC2 antagonist 11%, USP1-UAF1 inh -10%, EPAC1 agonist 11% and EPAC1 antagonist 11%.
`CC(=O)c1ccc2c(c1)Cc1ccccc1-2` gave ALOX12 inh 15%.
Screening COC(=O)c1cccc(-n2sc3ccccc3c2=O)c1 returned ALOX12 inh 1.3µM*, EPAC2 ag -8%, EPAC2 antagonist 4%, USP1-UAF1 inh -13%, EPAC1 agonist 2% and EPAC1 antagonist -23%.
Cc1ccc(-c2cc(C(=O)O)c3cccc(C)c3n2)s1 was read as ALOX12 inh 11µM*.
For CCc1ccc(Nc2ccc3nonc3c2[N+](=O)[O-])cc1 the results were ALOX12 inh 159%, EPAC2 ag 9%, EPAC2 antagonist 1%, USP1-UAF1 inh -7%, EPAC1 agonist -5% and EPAC1 antagonist -28%.
For CCC1=NN(C(=O)c2ccc(Br)cc2)C(O)(c2ccccc2)C1 (centres undefined) the results were ALOX12 inh -2%, EPAC2 ag 1%, EPAC2 antagonist -7%, USP1-UAF1 inh -6%, EPAC1 agonist 112µM* and EPAC1 antagonist 88%.
Screening CC(NC(=O)c1ccco1)c1ccccc1OC(F)F (centres undefined) returned ALOX12 inh 2%.
CCOCCOC1CCN(C(=O)c2cc(-c3cccc(OC)c3)n[nH]2)CC1 was read as ALOX12 inh 41%.
N#Cc1c(/N=C/c2ccco2)sc2c1CCC2 was read as ALOX12 inh -26%, EPAC2 ag 10µM*, EPAC2 antagonist 2%, USP1-UAF1 inh -17%, EPAC1 agonist 3% and EPAC1 antagonist 7%.
`CC1=NN(c2ccccc2)C(=O)/C1=C/c1ccc(-c2ccc(C)c(C(=O)O)c2)o1` gave ALOX12 inh 0%, EPAC2 ag 11%, EPAC2 antagonist -15%, USP1-UAF1 inh inconclusive, EPAC1 agonist 3% and EPAC1 antagonist -13%.
`COC(=O)c1ccc2nc(-c3ccccc3)c(Cc3ccccc3)n2c1` gave ALOX12 inh 0%.
Screening CCOC(=O)C1CCCN(CC(=O)N2CCCc3c2c(=O)oc2ccc(OCc4ccccc4)cc32)C1 (centres undefined) returned ALOX12 inh 22µM* and USP1-UAF1 inh -27%.
`CC(=O)N/N=C/C1=CCC2CC1C2(C)C` (centres undefined) gave ALOX12 inh 0%, EPAC2 ag 2%, EPAC2 antagonist -5%, USP1-UAF1 inh -2%, EPAC1 agonist -15% and EPAC1 antagonist -11%.
Screening Cc1n[nH]c(C)c1N1C(=O)c2cccc3c(N4CCCCCC4)ccc(c23)C1=O returned ALOX12 inh -4%, EPAC2 ag 30%, EPAC2 antagonist 54%, USP1-UAF1 inh 25µM*, EPAC1 agonist inconclusive and EPAC1 antagonist 0%.
Cc1cc(/C=C(/C#N)c2ccccn2)c(C)n1C1CC1 was read as ALOX12 inh 11µM*.
`COc1cccc(/C=C(/C#N)C(=O)c2c(Cl)cccc2Cl)c1` gave ALOX12 inh 7.1µM*.
For O=C(NN=C1CCCCCC1)NC1CCCCC1 the results were ALOX12 inh -4%, EPAC2 ag 11%, EPAC2 antagonist 10%, USP1-UAF1 inh -6%, EPAC1 agonist 3% and EPAC1 antagonist 9%.
For O=C(N/N=C/c1ccncc1)c1cc2ccccc2cc1O the results were ALOX12 inh inactive, EPAC2 ag 9%, EPAC2 antagonist -9%, USP1-UAF1 inh -20%, EPAC1 agonist 8% and EPAC1 antagonist 8%.
`CCN1CCN(c2oc(-c3ccc(S(=O)(=O)N4CCOCC4)cc3)nc2C#N)CC1` gave ALOX12 inh 2%.
Screening COc1ccc(C(=O)Nc2ccc(NC(=O)c3cccs3)cc2)cc1OC returned ALOX12 inh 0% and USP1-UAF1 inh 25µM*.
